# Assay outcomes from PubChem.
# In the library only some 2.1% were active in any assay of this set; here they are far more common.
# Mito fusion yeast: inhibitors of mitochondrial division or activators of mitochondrial fusion | S. cerevisiae fusion-defective mutant growth rescue, CellTiterGlo 48 h | Potency, µM (doses to about 46.1 µM), actives largely listed as activators | 320,000 tested, 0.23% active | AID 485298; also: nearly all actives have a fitted effect of over 45% in size
#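 Growth-rescue viability read-out: after 48 h at the non-permissive 37C in glycerol/ethanol YPEG, yeast mitochondrial fusion mutants are measured by CellTiterGlo luminescence; compounds (23 nl pinned per well) restoring growth score as division inhibitors or fusion activators.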
# GRP78 ERSR act: induces the endoplasmic reticulum stress response in human glioma cells. U87-MG GRP78 promoter luciferase reporter, 16 h. Potency, µM, usual class: activators. 420,000 tested, 0.02% active. AID 602332; also: series mostly up to about 76 µM; nearly all actives have a fitted effect of over 35% in size
#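 ERSR induction read as luciferase luminescence (Bright-Glo, 10 min at room temperature) in stably transfected human U87-MG glioma cells exposed to compounds for 16 h, using GRP78 as sensor.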
# aSyn rescue: inhibitors of alpha-synuclein toxicity in yeast; Yeast expressing alpha-synuclein, growth rescue, BacTiter-Glo, 24 h; Potency, µM (titrated, usually from 46.1 µM), most hits filed as activators; 370,000 tested, 0.14% active; AID 652106; also: nearly all actives have a fitted effect of over 65% in size
#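 Readout is rescue of growth in alpha-synuclein-expressing yeast, so inhibitors of toxicity appear as activators. Growth after 24 hr at 30 deg C in galactose medium is quantified by luminescence.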
# Abeta yeast res: A-beta toxicity reversal in yeast; yeast expressing A-beta42, growth rescue, OD600, 48 h; response scale: 0% DMSO, 100% iron-clioquinol control; Potency, µM (top dose mostly 46.1 µM), usual class: activators; 410,000 tested, 0.063% active; also: nearly all actives have a fitted effect of over 55% in size
#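 Yeast growth medium received pinned compounds, then yeast cells expressing toxic A-beta were added; plates incubated at 30 C for 48 hr. Growth read as absorbance at 600 nm, normalized to DMSO and equimolar FeCl3 plus clioquinol controls.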
# AT treatment: potential ataxia-telangiectasia treatment; F2112 A-T fibroblasts, KAP-1 phosphorylation AlphaLISA; neocarzinostatin DNA damage 30 min before lysis; Potency, µM (series often up to 57.5 µM), actives largely listed as activators; 320,000 tested, 0.19% active; AID 485349; also: nearly all actives have a fitted effect of over 45% in size
#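 hTERT-immortalized A-T patient fibroblasts (F2112), 500 cells/well in OPTI-MEM, 1% FBS, got compounds for 60 min, then NCS for 30 min at 37C. Lysates were then assayed for phospho-KAP-1 by AlphaLISA (anti-pKAP1 donor, anti-KAP1 acceptor beads), 6 hr at 25C.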
# TDP-43 yeast inh: inhibitors of TDP-43 toxicity in yeast. Potency, µM (doses to about 46.1 µM), hits mostly activators. 410,000 tested, 1.8% active. TDP-43 expressing yeast growth rescue, BacTiter-Glo, 24 h. AID 652104; also: nearly all actives have a fitted effect of over 50% in size
#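 In this qHTS, compounds that restore growth of yeast expressing TDP-43 appear as activators. Cells (OD600=0.02, galactose medium, raffinose-pregrown) are incubated with compound 24 hr at 30 deg C and growth is quantified by BacTiter-Glo.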
# Hits are given with their value; 0 = inactive; ? = inconclusive; - = no result shown; [ ] = another dose, or the depositor's remark. Calls follow the shape of the dose curve; as a rule, active = well fitted curve in the direction sought with a large enough effect; inconclusive = small, poorly fitted or top-dose-only effect, or another doubt; inactive = no such curve, though single readings can be large; an effect the other way counts as inactive or inconclusive.
SMILES,Mito fusion yeast,GRP78 ERSR act,aSyn rescue,Abeta yeast res,AT treatment,TDP-43 yeast inh
Cc1ccc(S(=O)(=O)N2[C@@H](c3ccc(F)cc3)C(C(=O)O)=CC[C@H]2c2cccc(Cl)c2)cc1,0,0,0,0,0,22µM
Brc1cccc(-c2nc3c4ccccc4ccn3c2Cc2ccsc2)c1,-,0,0,0,-,?
CC(C)Cc1nc2cc(NS(=O)(=O)N(C)C)cc(C(=O)N3CCSCC3)c2n1C,-,0,-,-,-,-
CC1(C)Cc2ccccc2C(/C(=N\Nc2cccc(Cl)c2)C(N)=O)=N1,0,0,0,0,0,15.8µM
S=c1[nH]nc(-c2ccc(Cl)cc2)n1-c1ccc2c(c1)OCCO2,0,0,0,0,0,0
COc1ccc(Cc2nc3c4cnn(-c5ccccc5F)c4ncn3n2)cc1,-,-,-,0,-,?
O=C(NCC1(N2CCOCC2)CCCCC1)c1cnn(-c2nccc(-c3ccco3)n2)c1C1CC1,-,0,-,-,-,-
Cc1ccccc1CSCCNC(=S)Nc1ccccc1,0,0,0,0,0,0
N#CC(CC(=O)c1ccc(F)cc1)c1ccc2c(c1)OCO2 (configuration not stated),0,0,0,0,0,11µM
O=C(Nc1nc(-c2ccccn2)cs1)c1ccc(Cl)s1,0,0,0,0,0,?
COc1cc([N+](=O)[O-])cc(/C=N/NC(=O)C(C)Nc2cccc(C)c2)c1O (configuration not stated),0,0,0,0,0,0
COc1ccc(CN2CCC3(CC2)c2ccccc2[C@@H](NC(=O)c2ccco2)[C@@H]3OC)c(O)c1,-,0,-,-,-,-
C=C1CC2(OC1=O)c1ccccc1CCc1ccccc12,-,0,0,0,-,1.8µM
c1ccc(OCCOc2ccccc2-c2nnco2)cc1,0,0,0,0,0,0
Cc1ccc2nc(-c3ccccc3C)c(CN(CC3CCCO3)C(=O)c3cccs3)cc2c1 (configuration not stated),-,0,-,-,-,-
CCn1nc(C)c2c(-c3ccccc3)cc(=O)n(C(C)C(=O)NCc3ccccc3OC)c21 (configuration not stated),-,0,-,0,-,10µM
O=C(Nc1ccccc1Oc1ccccc1)c1cccc([N+](=O)[O-])c1,0,0,?,0,0,14µM
O=[N+]([O-])c1ccc2c(c1)C=CC2,-,0,-,-,-,-
CCOc1ccc(C(=O)N2CC(=O)Nc3ccc(C)cc3C2c2ccc(F)cc2)cc1OCC (configuration not stated),-,0,-,0,-,0
COC(=O)C1=C(C)N(c2ccc(S(N)(=O)=O)cc2)C(=O)C1,0,0,0,0,0,0
Cn1c(=O)c(Oc2ccc(Cl)cc2)c(O)c2ccccc21,10µM,0,0,0,0,0
CCOc1cc(C)c(Cl)cc1S(=O)(=O)NCc1ccc2c(c1)OCO2,0,0,0,0,0,14µM
OC(c1cccc(Cl)c1)c1nc(-c2ccc3c(c2)OCO3)cs1 (configuration not stated),-,0,?,0,-,32µM
CCOc1ccc(NC(=O)c2c(C)oc3nc(C)nc(N4CCOCC4)c23)cc1,-,0,-,0,-,0
O=C(NCc1ccccn1)c1cnn(-c2nccc(-c3cccs3)n2)c1C1CC1,-,0,-,-,-,-
SMILES,Mito fusion yeast,GRP78 ERSR act,aSyn rescue,Abeta yeast res,AT treatment,TDP-43 yeast inh
FC(F)(F)c1nc(Sc2ncccc2C(F)(F)F)n[nH]1,0,0,0,0,0,13µM
COC(=O)C1=C(C)N(Cc2ccccc2)C(=S)N[C@H]1c1ccccc1,0,0,0,0,0,13µM
O=C(Nc1nc(-c2cccs2)c(C(=O)C(F)(F)F)s1)c1ccco1,0,0,0,0,0,14µM
O=C(c1ccco1)N1CCC2(CC1)CCN(c1ccccn1)CC2,-,0,-,-,-,-
O=C(N/N=C1\C(=O)c2cccc3cccc1c23)c1ccc(O)cc1,0,0,0,0,0,0
CC(C)Oc1ccc(C(=O)N2CCC(c3nc4ccccc4s3)CC2)cc1,-,0,-,0,-,0
COc1ccc(CN2CCC3(CCC(CNC(=O)C4CCCO4)O3)CC2)c(C)c1C (configuration not stated),-,0,-,-,-,-
CCOC(=O)COc1cc(Br)c(/C=N/Nc2ccccc2)cc1OC,0,35µM,0,0,0,0
CCc1sc(C(=O)Nc2nccs2)cc1C,0,0,0,0,0,0
OC(c1cccc(Cl)c1)c1nc(-c2ccccc2)cs1 (configuration not stated),-,0,?,0,-,14µM
Cc1nc(N2CCCCC2)sc1C(=O)c1cccc([N+](=O)[O-])c1,0,0,0,0,0,?
CCC(=O)NCc1nc(-c2cccc(NC(=O)c3ccc(C)s3)c2)oc1C,-,0,-,-,-,-
CCCOc1ccc(-c2nonc2NC(=O)c2oc3ccc(C)cc3c2C)cc1OCCC,-,0,-,0,-,0
Clc1cccc2sc(N3CCCC3)nc12,0,0,0,0,0,13µM
Cc1cccc(NS(=O)(=O)c2cc(C(=O)N3CCc4ccccc4C3)ccc2Cl)c1C,0,0,10µM,0,0,0
CCOC(=O)c1cc(C)n(CC2CCC(C(=O)Nc3cccc(C(C)=O)c3)CC2)c1C (configuration not stated),-,0,-,0,-,0
CC(=O)Nc1ccc(S(=O)(=O)N(Cc2ccccc2)Cc2ccccc2)cc1,-,0,-,0,-,20µM
COc1ccc([C@H]2CC(=O)C=C(c3cccc(C(F)(F)F)c3)C2)cc1,?,0,0,0,0,?
c1ccc2nc(-c3cc4ccccc4s3)ccc2c1,-,0,0,-,-,-
CCCn1c(CC)nc([N+](=O)[O-])c1S(=O)(=O)c1ccccc1,0,0,0,0,0,25.1µM
CCCCS/C(N)=N/N=C/c1ccccc1O,0,0,0,0,0,11µM
Cc1ccc(C)c2sc(N3CCN(C(=O)c4ccco4)CC3)nc12,-,0,-,0,-,11µM
Cc1nc(NC(=O)c2ccccc2)sc1C,0,0,0,0,0,0
CCOC(=O)c1c(-c2ccccc2)nnn1-c1nc(OCC)nc(N2CCCCC2)n1,0,0,0,0,0,22.4µM
CCOC(=O)Cc1c(-c2cccc(Br)c2)nc2c3ccccc3ccn12,-,-,0,0,-,22µM
SMILES,Mito fusion yeast,GRP78 ERSR act,aSyn rescue,Abeta yeast res,AT treatment,TDP-43 yeast inh
O=C(c1c2c(nc3ccccc13)C(=O)N(C1CCCCC1)C2)N1CCN(c2ccc(F)cc2)CC1,-,0,-,0,-,0
COc1ccc(C(=O)/C=C/C(=O)N(Cc2ccc3c(c2)OCO3)C(C(=O)NC2CCCCC2)c2ccncc2)c(O)c1 (configuration not stated),0,0,?,0,0,?
COc1cc(-c2nnc(COc3ccc4ccccc4c3)o2)cc(OC)c1OC,0,0,0,0,0,28µM
COc1ccc2c(CN3CCN(C(C)=O)CC3)cc(=O)oc2c1,-,0,0,0,-,0
Cc1nc(CNS(=O)(=O)c2cccc(F)c2)cs1,0,0,0,0,0,0
CCc1cccc(CC)c1NC(=S)Nc1ccccc1,0,0,0,14.1µM,0,0[0.397 µM]
C=CCn1c(C)cc(C(=O)COC(=O)c2cncc(Br)c2)c1C,0,0,0,0,0,20µM
Brc1ccc(-c2nc(-c3ccncc3)no2)o1,0,0,0,0,0,13µM
